Measurements taken from PubChem BioAssay AID1159580 (chemical genetic matrix, 2015).
The whole screen tested about 5,500 compounds, of which about 2,000 (36%) were called active. Inconclusive results (about 18%) are left out. No stated cut-off is given here; in the data, active means normalized growth mostly below about 0.91 (no sharp cut-off); inconclusive means no clear call, values can overlap the other calls; inactive means mostly above about 0.92. The list shows a part of the results.

Assay: chemical genetic growth profiling, strain panel (AID 1159580);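 further: tested at 20 µM; growth read once vehicle control cultures reached saturation at 30 °C; 1 = growth at the plate median or of vehicle wells; lower values mean less growth of the strain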
Settings: S. cerevisiae deletion strains, growth OD

Measured: normalized growth

Cn1cc(C2=C(c3ccc(Cl)cc3Cl)C(=O)NC2=O)c2ccccc21
inactive: locus YAL040C, strain CLN3, hits give low values 1.02 | locus YCL061C, strain MRC1 (second series), hits give low values 1.01 | locus YDR363W, strain ESC2, hits give low values 1.01 | locus YER002W, strain NOP16, hits give low values 0.994 | locus YMR263W, strain SAP30, hits give low values 1.01 | locus YNL175C, strain NOP13, hits give low values 1 | locus YNL197C, strain WHI3, hits give low values 1 | locus YNL224C, strain SQS1, hits give low values 1.02 | locus YNL322C, strain KRE1, hits give low values 1 | locus YOR083W, strain WHI5 (second series), hits give low values 1.01 | locus YPL241C, strain CIN2, hits give low values 1.01
